The list is not random: actives were taken first. Their share in the collection is about 3.2%.
BRCA1 expr up = BRCA1 expression activation; MCF7-BRCA1-FFLuc reporter, luminescence, 48 h; response scale: scaled: vehicle 0%, 10 µM genistein 100%; Potency, µM (doses to about 46.1 µM), for inactives: at the highest dose activation, actives largely listed as activators; actives 1.1% (n = 380,000); also: potency is read from the fitted curve at half-maximal effect; nearly all actives have a fitted effect of over 80% in size
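MCF7-BRCA1-FFLuc, 2000 cells/well; 2 h attach, 37 °C/5% CO2; compound 48 h; luciferase substrate 15 min; luminescence end-point. Norm. to genistein 10 microM max activation and DMSO; concentration-response curves fitted.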
Nrf2 block = blocks Nrf2 signaling; A549 ARE-Fluc reporter, luciferase luminescence, 18-24 h; Potency, µM (doses to about 46 µM), without a hit: at the top dose activity change, negative = inhibition, usual class: inhibitors; actives 2.1% (n = 360,000); also: potency is read from the fitted curve at half-maximal effect; % is scaled to controls: 0 for no effect and ±100 for the full control effect; nearly all actives have a fitted effect of over 60% in size
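Nrf2 function is reported as luminescence of an ARE-controlled luciferase in A549 cells. Compounds were tested at several concentrations, and a CellTiter-Fluor read on the same wells flagged cytotoxicity.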
p53 reactivation = mutant p53 re-activation in reporter cells | H1299 p53-A138V BP100-luciferase reporter, luminescence, 24 h | Potency, µM (series often up to 92.2 µM), inactives show at the highest dose activity change, positive = activation, actives largely listed as activators | actives 0.063% (n = 320,000) | AID 504706; also: potency is read from the fitted curve at half-maximal effect; % of control where 0% means no effect; nearly all actives have a fitted effect of over 45% in size
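H1299 (p53-null), stable ts p53-A138V + BP100-Luc; 1000 cells/well, Opti-MEM/10% FBS; cpd 4 pt, 1:5; 24 h, 37 deg C, 5% CO2; detection reagent 10 min RT; luminescence.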
A549 tox-1 = kills or reduces viability of A549 cells in Nrf2 counter-screen. A549 ARE-Fluc cells, CellTiter-Fluor viability, 18-24 h. actives 0.16% (n = 390,000). Potency, µM (top dose mostly 46 µM), inactives show top-dose activity change, negative = cytotoxicity, actives largely listed as inhibitors. AID 504648; also: potency is read from the fitted curve at half-maximal effect; % is scaled to controls: 0 for no effect and ±100 for the full control effect
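A549 ARE_Fluc cells in 5% FBS OPTI-MEM were exposed to compounds in concentration-response for 18-24 h at 37 deg C. Viability was read by CellTiter-Fluor fluorescence (Ex 405/Em 525) after 30 min, before the luciferase read.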
IL2 activator = activates IL-2 in a cell-based reporter assay. AID 652025. activation, % (series mostly up to about 46 µM). actives 0.065% (n = 360,000). IL-2 activation reporter assay, cell-based qHTS; stimulated with anti-CD3/CD4/CD28 beads; in transgenic mouse T cells; in the data active = activation above about 50%; inconclusive = mostly about 30% to 49%; also: 0% is about no effect
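EGFP and DsRed fluorescence is measured by plate cytometry in unstimulated transgenic mouse T cells exposed to compound for 60 minutes, then stimulated 18 hours at 37 degrees C with anti-CD3/anti-CD4 beads plus anti-CD28.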
Nrf2 activator = activators of Nrf2 (ARE) signaling | AREc32 ARE-luciferase reporter (MCF7-derived line), luminescence, 24 h | Potency, µM (highest dose often 46.1 µM), for inactives: at the highest dose activation, hits mostly activators | actives 0.31% (n = 410,000); also: potency is read from the fitted curve at half-maximal effect; % of control where 0% means no effect; nearly all actives have a fitted effect of over 65% in size
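Reporter line AREc32 (ARE-Fluc), seeded overnight in OPTI-MEM with 5% FBS; compound pin-transferred, 24 hr at 37 deg C, 5% CO2; luminescent read-out.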
FLuc counter 3 = blocks purified firefly luciferase in Nrf2 counterscreen | shares compounds with Nrf2 block | purified firefly luciferase, luminescence inhibition | Potency, µM (top dose mostly 57.5 µM), inactives show at the highest dose activity change, negative = inhibition, actives largely listed as inhibitors | actives 4% (n = 1,400); also: potency is read from the fitted curve at half-maximal effect; % is scaled to controls: 0 for no effect and ±100 for the full control effect; nearly all actives have a fitted effect of over 65% in size
Target sequence (P08659 whole entry, looked up): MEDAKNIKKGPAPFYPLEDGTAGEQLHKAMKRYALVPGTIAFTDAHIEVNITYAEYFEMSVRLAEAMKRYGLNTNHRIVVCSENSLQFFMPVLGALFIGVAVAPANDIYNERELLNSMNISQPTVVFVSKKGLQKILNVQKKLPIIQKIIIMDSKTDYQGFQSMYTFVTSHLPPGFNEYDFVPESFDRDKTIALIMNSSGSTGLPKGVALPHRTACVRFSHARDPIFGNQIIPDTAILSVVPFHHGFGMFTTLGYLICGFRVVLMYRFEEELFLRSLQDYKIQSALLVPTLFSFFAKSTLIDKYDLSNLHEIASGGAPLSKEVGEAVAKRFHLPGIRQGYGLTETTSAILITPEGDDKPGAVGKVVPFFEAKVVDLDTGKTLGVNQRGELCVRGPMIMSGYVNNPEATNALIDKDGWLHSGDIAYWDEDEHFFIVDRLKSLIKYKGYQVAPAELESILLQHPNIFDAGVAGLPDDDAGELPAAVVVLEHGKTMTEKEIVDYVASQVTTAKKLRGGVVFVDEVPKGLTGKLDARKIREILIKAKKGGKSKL
A549 tox-2 = A549 cytotoxicity, Nrf2 inhibitor counterscreen | shares compounds with Nrf2 block | A549 ARE-Fluc cells, cytotoxicity counterscreen | Potency, µM (highest dose often 46.1 µM), for inactives: at the highest dose activity change, negative = cytotoxicity, hits mostly inhibitors | actives 2% (n = 1,400);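 also: potency is read from the fitted curve at half-maximal effect; cells exposed to compounds for 18 to 24 hours; % is scaled to controls: 0 for no effect and ±100 for the full control effect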
Nrf2 ARE inh = confirmation of Nrf2 inhibitors in A549 ARE reporter cells; shares compounds with Nrf2 block; A549 ARE-firefly luciferase reporter, luminescence; Potency, µM (series often up to 46.1 µM), without a hit: top-dose activity change, negative = inhibition, actives largely listed as inhibitors; actives 74% (n = 1,400); AID 720524; also: potency is read from the fitted curve at half-maximal effect; % is scaled to controls: 0 for no effect and ±100 for the full control effect; nearly all actives have a fitted effect of over 65% in size
Numbers without * were called inactive; ? = inconclusive; · = no result given; [ ] = another dose, or the depositor's remark. Unless noted, calls follow the shape of the dose curve; as a rule, active = well fitted curve in the direction sought with a large enough effect; inconclusive = small, poorly fitted or top-dose-only effect, or another doubt; inactive = no such curve, though single readings can be large; an effect the other way counts as inactive or inconclusive.

SMILES | BRCA1 expr up | Nrf2 block | p53 reactivation | A549 tox-1 | IL2 activator | Nrf2 activator | FLuc counter 3 | A549 tox-2 | Nrf2 ARE inh
CCCCOc1ccccc1NC(=O)c1scc2c1OCCO2 | -56% | 5.2µM* | -2% | 1% | -2 | 6% | -14% | 4% | 6%
Cc1ccc(C2=NNC(c3cccc(F)c3)S2)cc1 (centres undefined) | ? | ? | 35% | 2% | -1 | ? | · | · | ·
COc1ccc(NC(=O)c2cccnc2)c([N+](=O)[O-])c1 | -49% | -7% | 22% | -15% | 0 | 0% | · | · | ·
O=S(=O)(c1ccc2c(c1)OCCO2)N1CCC(c2nc3ccc(Cl)cc3[nH]2)CC1 | -96% | 4.6µM* | -21% | ? | -3 | 4% | -13% | -22% | 10µM*
CC(C)(C)NC(=O)CSc1nc2ccc(NC(=O)CSc3nnnn3Cc3ccccc3)cc2s1 | -49% | 8.2µM* | 0% | -16% | -4 | 2% | -29% | -17% | 7.3µM*
COc1ccccc1OCCn1nnc2ccccc21 | ? | ? | ? | 2% | 0 | 3% | · | · | ·
Nc1ccc(Oc2ccccc2-c2ccccc2)cc1 | -86% | 9.2µM* | · | 9% | -3 | -2% | ? | 2% | 8.2µM*
Cc1cc(C)c(S(=O)(=O)NCc2ccncc2)c(C)c1 | -80% | ? | 0% | -17% | -4 | 0% | 0.11µM* | -2% | 0.21µM*
Cc1ccccc1NC(=O)c1cccc2nc3ccccc3nc12 | -93% | 5.2µM* | -7% | -27% | 0 | 0% | -11% | ? | 10µM*
CCCC(=O)C1=C(c2ccc(C)c(C)c2)N(C(=O)CCC)n2c(CC)nnc2S1 | · | · | · | -20% | · | 0% | · | · | ·
CN(C)S(=O)(=O)c1ccc(N2CCN(S(=O)(=O)c3ccc(F)cc3)CC2)c(Cl)c1 | -99% | 5.8µM* | -3% | -17% | -1 | 2% | -1% | -18% | ?
CCN(CC)S(=O)(=O)c1ccc(/C=C/C(=O)Nc2ccc(Br)cc2F)cc1 | -45% | 9.2µM* | 1% | -3% | 0 | 4% | -9% | -2% | 4.6µM*
Cn1c(CNC(=O)CSc2n[nH]c(-c3ccccc3Cl)n2)nc2ccccc21 | · | · | · | 7% | · | 9% | · | · | ·
COc1ccc(NC(=O)c2oc3c(c2C)-c2nn(Cc4ccccc4Cl)cc2CC3)cc1OC | · | 26% | · | -1% | · | -1% | · | · | ·
Cc1ccc(C)c(Cn2nnc3c(=O)[nH]c(C(=O)NCc4ccco4)nc32)c1 | 4% | ? | -3% | -11% | -3 | 0% | · | · | ·
Cc1ccc(Cl)cc1N1CCN(C(=O)c2cc3c(=O)[nH]c4ccccc4c3n2C)CC1 | -51% | 4.1µM* | -2% | -20% | -2 | 0% | 2% | -25% | ?
CC(=O)Nc1ccc(Br)c(Cl)c1 | -10% | 0% | -4% | -2% | 0 | 0% | · | · | ·
Cc1nc2ccccc2n1-c1nc(-c2ccco2)cc(C(F)(F)F)n1 | -104% | 4.6µM* | 8% | ? | -2 | 8% | -12% | ? | 5.8µM*
COc1ccccc1N/C=C/c1onc(C)c1[N+](=O)[O-] | ? | ? | · | ? | 5 | -2% | · | · | ·
O[C@@H]1[C@@H](O)C=C2CCN3Cc4cc5c(cc4[C@H]1C23)OCO5 (some centres undefined) | -73% | 6.5µM* | 2% | ? | -1 | -2% | 1% | ? | 7.3µM*
Cc1cc(C(=O)OCC(=O)N2CC(=O)Nc3ccccc32)c(C)n1-c1ccc(F)cc1 | -79% | 9.2µM* | -3% | ? | -1 | 6% | -16% | 1% | 16µM*
CNc1cccc(S(=O)(=O)N2CCCN(S(=O)(=O)c3ccc4c(c3)OCCO4)CC2)c1 | · | -7% | · | -3% | · | · | · | · | ·
CCCn1c(NC(=O)c2cccc(S(=O)(=O)N3CCCC3)c2)nc2ccccc21 | -109% | 7.3µM* | ? | ? | -4 | -2% | -13% | ? | 7.3µM*
Cc1ccc2nc(=O)c(NNc3ccccc3)cnc2c1 | 87% | -8% | 14% | ? | -2 | 5% | · | · | ·
CC1CCCN(S(=O)(=O)c2ccc(C(=O)Nc3nnc(C4CC4)o3)cc2)C1 (centres undefined) | -28% | 5.8µM* | ? | ? | 1 | -1% | -1% | ? | 9.2µM*
SMILES | BRCA1 expr up | Nrf2 block | p53 reactivation | A549 tox-1 | IL2 activator | Nrf2 activator | FLuc counter 3 | A549 tox-2 | Nrf2 ARE inh
CC(Oc1ccc(Cl)cc1Cl)C(=O)Nc1ccc2oc(-c3ccncc3)nc2c1 (centres undefined) | 2% | 4.6µM* | -6% | ? | -2 | 0% | 3% | -16% | 8.2µM*
COc1cc(OC)c(/C=C/c2nccc3ccccc23)c(OC)c1 | -51% | · | · | · | · | · | 7.6µM* | 23% | ·
CCOc1ccc(-c2cc(C(=O)N3CCN(c4ccc(C)cc4)C(C)C3)c3ccccc3n2)cc1 (centres undefined) | · | · | · | 0% | · | 5% | · | · | ·
COc1ccc(NC(=O)c2c(Nc3ccccc3)sc(C(=O)c3ccc(F)cc3)c2N)cc1 | -85% | ? | 13% | -17% | 1 | 10% | · | · | ·
CCc1ccccc1NC(=O)Cn1nnc(-c2nc(-c3ccc(C)cc3)no2)c1N | · | 2% | · | 0% | · | -3% | · | · | ·
Clc1ccc(-n2c(Cc3ccccc3)nnc2SCc2nc(-c3cccs3)no2)cc1 | -7% | ? | · | ? | · | 0% | · | · | ·
COc1ccc(CCNC(=O)c2cccc([N+](=O)[O-])c2)cc1OC | -36% | 2.6µM* | · | 3% | 0 | -1% | 3% | -9% | 3.7µM*
Cc1ccc[n+](CC(=O)/C=C2\N(C)c3ccccc3C2(C)C)c1 | -57% | ? | 8% | -11% | 0 | 0% | · | · | ·
Cc1ccc(SCc2nc(-c3ccc(C(=O)Nc4cc(C)ccc4C)cc3)oc2C)cc1 | · | 5.8µM* | · | -3% | · | 1% | -2% | -6% | 7.3µM*
CCC(CC)NC(=O)Nc1cccc(C)c1C | -1% | 0% | -2% | 16% | 0 | 0% | · | · | ·
COc1ccc(-c2nc3ccccc3c(=O)n2Cc2ccccc2)cc1CNc1ccc(NC(C)=O)cc1 | · | -9% | · | -9% | · | · | · | · | ·
